SMILES strings stand for the structures. Records with an inconclusive call do not appear. A call without a number means that no potency is given here. Calls of active or inactive are those of the source. Calls come from the whole dose curve; as a rule, active = well fitted curve in the direction sought with a large enough effect; inconclusive = small, poorly fitted or top-dose-only effect, or another doubt; inactive = no such curve, though single readings can be large; an effect the other way counts as inactive or inconclusive.

The nature of assay [1]: qHTS for Inhibitors of Ubiquitin-specific Protease USP2a Using CHOP2 as the Reporter: K633 Counterscreen (AID 652168). The conditions noted are these: No-enzyme DiUb K48 IQF substrate fluorescence interference, kinetic; series mostly up to 57.5 µM. The essentials: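 Cell-free interference counterscreen without USP2a: compounds pinned into enzyme-free buffer (20 mM Tris pH 8, 2 mM beta-mercaptoethanol, 0.05% Chaps), then DiUb K48-4IQF substrate added (100 nM stock); fluorescence read kinetically, Ex 525/Em 598.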

The target in assay [2] is Ubiquitin carboxyl-terminal hydrolase 2 (Homo sapiens) (UniProt O75604). The assay is described as follows: qHTS for Inhibitors of Ubiquitin-specific Protease USP2a Using CHOP2 as the Reporter: K484 Substrate (AID 652173).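 Note: cleavage of internally quenched K48 di-ubiquitin substrate measured as rising fluorescence over time; nearly all actives have a fitted effect of over 70% in size.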 Note: potency is the fitted concentration of half-maximal effect. The following applies: USP2 cleavage of DiUb K48 IQF substrate, fluorescence; series mostly up to 57.5 µM. Summed up:
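USP2 (dispensed at 5 nM) was pinned with compounds, then DiUb K48 internally quenched fluorescent substrate (dispensed at 100 nM) was added. The buffer was 20 mM Tris pH 8, 2 mM beta-mercaptoethanol and 0.05% CHAPS. Cleavage was read kinetically as rising fluorescence, Ex 525/Em 598.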
(In qHTS, concentration-response curves come from the screen itself.)

The target of assay [3] is Calcium and integrin-binding protein 1 (Homo sapiens) (UniProt Q99828). The assay is described as follows: Primary qHTS for Identification of Calcium Integrin Binding Protein 1 (CIB1) Competitor (AID 1508620).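 Note: GST tagged CIB1 binding a fluorescein labelled alphaIIb integrin peptide tracer; top concentration of the series differs between compounds.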 The following applies: CIB1-GST / FITC-alphaIIb peptide fluorescence polarization; series mostly up to 114 µM. Summed up:
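CIB1-GST (1 uM final) and compound incubated 15 min at room temperature before adding FITC-alphaIIb peptide tracer (100 nM final). Competition for binding read by fluorescence polarization (ex 480, em 540) after another 15 min at room temperature.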

The nature of assay [4]: qHTS for Inhibitors of Ubiquitin-specific Protease USP2a Using CHOP2 as the Reporter: Cytotox Assay (AID 652170). Note: nearly all actives have a fitted effect of over 70% in size. Note: potency is the fitted concentration of half-maximal effect. The conditions noted are these: HCT116 viability, CellTiter-Glo luminescence, 72 h; series mostly up to 46.1 µM. The essentials: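 HCT116 human colon cancer cells, 600 per well in DMEM with 10% FBS, exposed to compounds for 72 hr at 37 deg C. ATP measured by CellTiter-Glo luminescence, normalized to DMSO cells and no-cell background.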

Ubiquitin carboxyl-terminal hydrolase 2 (Homo sapiens), sequence (O75604 whole entry, looked up): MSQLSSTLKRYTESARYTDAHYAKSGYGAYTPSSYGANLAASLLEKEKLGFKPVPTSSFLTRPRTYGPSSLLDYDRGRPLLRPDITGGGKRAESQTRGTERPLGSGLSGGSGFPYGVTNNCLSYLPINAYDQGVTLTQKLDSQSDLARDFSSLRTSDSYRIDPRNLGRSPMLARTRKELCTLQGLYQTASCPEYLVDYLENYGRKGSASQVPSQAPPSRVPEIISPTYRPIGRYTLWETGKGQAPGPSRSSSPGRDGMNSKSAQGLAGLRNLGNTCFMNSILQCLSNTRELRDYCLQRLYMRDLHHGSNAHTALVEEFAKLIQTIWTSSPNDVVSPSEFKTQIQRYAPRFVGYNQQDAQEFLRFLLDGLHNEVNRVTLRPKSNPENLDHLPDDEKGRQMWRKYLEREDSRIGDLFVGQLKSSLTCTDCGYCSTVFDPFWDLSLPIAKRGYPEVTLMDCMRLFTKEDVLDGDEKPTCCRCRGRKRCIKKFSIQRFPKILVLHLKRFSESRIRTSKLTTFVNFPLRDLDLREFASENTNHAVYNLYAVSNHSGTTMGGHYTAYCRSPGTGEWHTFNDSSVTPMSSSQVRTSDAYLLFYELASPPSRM
Calcium and integrin-binding protein 1 (Homo sapiens), sequence (Q99828 whole entry, looked up): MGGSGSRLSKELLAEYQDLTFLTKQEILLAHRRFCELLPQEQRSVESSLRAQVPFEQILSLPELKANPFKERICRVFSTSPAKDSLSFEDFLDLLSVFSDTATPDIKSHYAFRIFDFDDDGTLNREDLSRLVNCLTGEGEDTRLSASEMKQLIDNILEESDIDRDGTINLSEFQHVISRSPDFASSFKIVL

Turning to `O=C1CC(c2ccccc2)Cc2[nH]c(=O)c(-c3nc(-c4ccc(F)cc4)cs3)cc21` (stereo not given), the call in assay [1] was inactive. Further, the Potency in assay [2] is 17.2 µM (active). In assay [3], the Potency result is “inactive”.

`O=C(Nc1nc(-c2ccccc2)cs1)c1ccccc1S(=O)(=O)Nc1nccs1`: in assay [1], the outcome was inactive. The Potency result in assay [4] and in assay [3] was “inactive” throughout. Moreover, the Potency in assay [2] was 12.2 µM (active).

As for `CCCC1CCC(C(=O)Nc2ccc(S(=O)(=O)Nc3nccs3)cc2)CC1` (stereo not given), in assay [1], the molecule was classed as inactive. The Potency entry in assay [4] and in assay [3] was “inactive” throughout. In addition, the Potency in assay [2] is 10.9 µM (active).

As to `CC1CCC(C(=O)Nc2ccc([S+](=O)([O-])Nc3nccs3)cc2)CC1` (stereo not given), the molecule was called inactive in assay [1]. Besides, the Potency result in assay [4], in assay [2] and in assay [3] was “inactive” each time.

For `COc1ccc(-c2csc(NC(=O)c3ccccc3NS(=O)(=O)c3ccc(C)cc3)n2)cc1`, in assay [1], the molecule was called inactive. Further, the Potency was 18.7 µM (active) in assay [4] and 2.73 µM (active) in assay [2]. The Potency entry in assay [3] was “inactive”.

As for `Cc1ccc(S(=O)(=O)Nc2ccccc2C(=O)Nc2nc(-c3ccccc3)c(Br)s2)cc1`, the outcome in assay [1] was inactive. Also, the Potency in assay [4] is 5.9 µM (active); in assay [2], 1.22 µM (active). For the same molecule, the Potency entry in assay [3] is “inactive”.

As for `O=C(Nc1nc(-c2ccccc2)cs1)c1cccc(NS(=O)(=O)c2nccs2)c1`, the molecule was called inactive in assay [1]. Moreover, the Potency entry in assay [4] and in assay [3] was “inactive” throughout. Further, the Potency in assay [2] was 17.2 µM (active).

`Cc1ccc(-c2cc(C(=O)Nc3ccc(-c4noc(=O)[nH]4)cc3)c3ccccc3n2)cc1C`: the call in assay [1] was inactive. Moreover, the Potency in assay [2] was 4.32 µM (active). Moreover, the Potency entry in assay [3] was “inactive”.

Regarding `N#Cc1cccc(S(=O)(=O)Nc2cnccc2C(=O)Nc2nc(-c3ccccc3)cs2)c1`, the molecule was classed as inactive in assay [1]. In addition, the Potency entry in assay [4] and in assay [3] was “inactive” throughout. Besides, the Potency in assay [2] is 2.17 µM (active).

For the molecule `CCCCC(=O)N1CCC(C(=O)Nc2ccc([S+](=O)([O-])Nc3nccs3)cc2)CC1`, the result in assay [1] was inactive. The Potency result in assay [4], in assay [2] and in assay [3] was “inactive” throughout.

Turning to `CC1CC1C(=O)Nc1ccc([S+](=O)([O-])Nc2nccs2)cc1` (stereo not given), the result in assay [1] was inactive. The Potency entry in assay [2] and in assay [3] was “inactive” each time.

In the case of `O=C(Nc1ccc(S(=O)(=O)Nc2nccs2)cc1)c1ccncc1`, the call in assay [1] was inactive. Further, the Potency entry in assay [4], in assay [2] and in assay [3] was “inactive” each time.

With `O=c1[nH]c(CCl)nc2sc3c(c12)CCC3`, in assay [1], the molecule was classed as inactive. Moreover, the Potency in assay [4] was 14.8 µM (active). For the same molecule, the Potency result in assay [2] and in assay [3] was “inactive” each time.

Regarding `Cc1ccc(-c2csc(NC(=O)c3ccccc3NS(=O)(=O)c3ccc(C)cc3)n2)cc1`, the molecule was called inactive in assay [1]. Moreover, the Potency in assay [4] was 16.6 µM (active); in assay [2] it was 1.93 µM (active). Further, the Potency result in assay [3] is “inactive”.

For `O=C(Nc1ccc([S+](=O)([O-])Nc2nccs2)cc1)C1CCNCC1`, the outcome in assay [1] was inactive. Also, the Potency result in assay [4], in assay [2] and in assay [3] was “inactive” each time.

On to `Cc1ccc(-c2cc(C(=O)Nc3ccccc3)c3ccccc3n2)cc1C`, for which the molecule was classed as inactive in assay [1]. Further, the Potency in assay [2] was 24.3 µM (active). In assay [3], the Potency result was “inactive”.

As to `O=C(Cc1ccccc1)Nc1ccc(S(=O)(=O)Nc2nccs2)cc1`, in assay [1], the result was inactive. Besides, the Potency result in assay [4], in assay [2] and in assay [3] was “inactive” in each case.

On to `Cc1cccc(NC(=O)c2cc(-c3ccc(C)c(C)c3)nc3ccccc23)c1`, for which the result in assay [1] was inactive. Further, the Potency entry in assay [4], in assay [2] and in assay [3] was “inactive” throughout.

Regarding `Cc1ccc(S(=O)(=O)Nc2cnccc2C(=O)Nc2nc(-c3ccc(-c4ccccc4)cc3)cs2)cc1`, the call in assay [1] was inactive. Also, the Potency in assay [4] is 20.9 µM (active); in assay [2] it was 2.17 µM (active). Besides, in assay [3], the Potency result was “inactive”.

As for `Cc1ccc(S(=O)(=O)Nc2cc(C)ccc2C(=O)Nc2nc(-c3ccccc3)cs2)cc1`, in assay [1], the outcome was inactive. Further, the Potency is 14.8 µM (active) in assay [4] and 1.53 µM (active) in assay [2]. Also, the Potency result in assay [3] was “inactive”.

For the molecule `Cc1ccc([S+](=O)([O-])n2cc(Cc3ccc(-c4ccccc4)cc3)c3ccccc32)cc1`, the result in assay [1] was inactive. Besides, the Potency result in assay [2] and in assay [3] was “inactive” throughout.

Consider `Cc1ccc([S+](=O)([O-])n2cc(-c3ccc(-c4ccccc4)cc3)c3ccccc32)cc1`, for which, in assay [1], the result was inactive. Moreover, the Potency result in assay [2] and in assay [3] was “inactive” each time.

Regarding `CCOC(=O)c1csc(NC(=O)c2ccncc2NS(=O)(=O)c2ccc(C)cc2)n1`, the outcome in assay [1] was inactive. The Potency entry in assay [4] and in assay [3] was “inactive” in each case. Also, the Potency in assay [2] was 21.7 µM (active).

Consider `Cc1ccc(S(=O)(=O)Nc2cnccc2C(=O)Nc2nc(C3CCC3)cs2)cc1`, for which the molecule was classed as inactive in assay [1]. The Potency in assay [2] was 17.2 µM (active). Besides, the Potency result in assay [3] was “inactive”.

Regarding `O=C(Nc1ccc(S(=O)(=O)Nc2nccs2)cc1)c1cccnc1`, the result in assay [1] was inactive. Also, the Potency result in assay [2] and in assay [3] was “inactive” in each case.

Take `Cc1ccc(-c2cc(C(=O)O)c3cccc(C)c3n2)cc1C`: the molecule was called inactive in assay [1]. In addition, the Potency entry in assay [4], in assay [2] and in assay [3] was “inactive” each time.

As for `Cc1ccc(S(=O)(=O)Nc2ccccc2C(=O)Nc2nc(-c3ccc(Cl)cc3)cs2)cc1`, in assay [1], the molecule was called inactive. Moreover, the values for the Potency in assay [4] and in assay [2] were 8.33 µM (active) and 1.93 µM (active), respectively. In addition, the Potency entry in assay [3] was “inactive”.

For the origin of these results see PubChem BioAssay (NCATS).
